Laboratory results reported in PubChem BioAssay (Tox21).
Calls of active or inactive are those of the source. Entries that show only a call come without a potency. Calls come from the whole dose curve; as a rule, active = well fitted activation curve with a large enough effect in the repeat runs; inconclusive = weak or mixed curves; inactive = flat fitted curve, though single readings scatter.

What follows are molecules tested against KiSS-1 receptor (Homo sapiens) (UniProt Q969F8) (assay: Human kisspeptin (KISS1R) small molecule agonists, calcium flux assay in KISS1R-HEK293 cells (AID 1920064)). Details: KISS1R-HEK293, calcium flux fluorescence, agonist; series mostly up to 76.8 µM.
Source text: National Center for Advancing Translational Sciences [NCATS]
Division of Preclinical Innovation [DPI]
U.S. Environmental Protection Agency [EPA]
National Institutes of Environmental Health Sciences [NIEHS]
National Toxicology Program [NTP]
U.S. Food and Drug Administration [FDA]
Kisspeptin and its receptor KISS1R play key roles in mammalian reproduction due to their involvement in the onset of puberty and control of the hypothalamic-pituitary-gonadal axis such as regulates GnRH release from the hypothalamus. The kisspeptin/KISS1R system also plays a direct role in peripheral organs (including the ovary, testis, uterus, and placenta) and is implicated in reproductive diseases such as miscarriage and polycystic ovary syndrome (PCOS). Abnormal KISS1R activity is associated with abnormal puberty, infertility, endometriosis, and hormone-dependent tumors. The KISS1 receptor (KISS1R, also called GPR54), a G-protein-coupled receptor (GPCR), acts (through phospholipase C) to increase intracellular inositol trisphosphate and then release intracellular calcium stores. Cell-based KISS1R-HEK293 assay is using HEK293 cells that have been genetically engineered to express the human KISS1R, which activity can be measured by calcium signaling. A compound/drug can activate (agonist) KISS1R that can be monitored by levels of intracellular calcium.
KISS1R-HEK293 cells developed by Codex Corp contain human KISS1R gene, which was stably integrated into HEK 293 cells. The compound activation can be detected by fluorescence intensity via calcium flux assay. This cell line has been used to screen the Tox21 10K compound library to identify agonists of KISS1R.
KISS1R-Hek293 cells were dispensed at 1500 cells/4uL/well in 1536-well black wall/clear bottom plates using a multidrop dispenser. After the assay plates were incubated at a 37 C/5% CO2 incubator for 18 hours, 4 microL of Calcium Dye Solution was added to each well. The plates were incubated at 37 C for 1 hour. And then 23 nL of compounds dissolved in DMSO, positive controls, or DMSO only was transferred to the assay plate by a pin tool station. The fluorescence intensity in the plates was measured using FDSS 7000EX kinetic plate reader with a filter set of Ex/Em=480/540 for 3 min at 1 sec intervals. Each test compound was measured at 15 concentrations and in triplicates.

Chain of KiSS-1 receptor (Homo sapiens) (Q969F8 whole entry, looked up): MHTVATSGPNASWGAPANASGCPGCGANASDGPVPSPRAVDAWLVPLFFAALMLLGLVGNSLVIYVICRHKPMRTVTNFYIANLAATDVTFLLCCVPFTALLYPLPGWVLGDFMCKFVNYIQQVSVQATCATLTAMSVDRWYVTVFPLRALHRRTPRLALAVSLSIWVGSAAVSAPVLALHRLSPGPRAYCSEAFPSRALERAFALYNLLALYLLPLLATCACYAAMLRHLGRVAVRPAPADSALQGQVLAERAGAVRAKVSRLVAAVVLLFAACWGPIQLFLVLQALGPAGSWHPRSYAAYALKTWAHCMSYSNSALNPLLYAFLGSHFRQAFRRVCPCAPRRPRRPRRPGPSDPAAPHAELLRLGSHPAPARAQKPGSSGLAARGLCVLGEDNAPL

Row | SMILES | Potency | activation
1 | CC(C)C[C@H](NC(=O)CNC(=O)[C@H](Cc1ccc(O)cc1)NC(=O)[C@H](CO)NC(=O)[C@H](Cc1c[nH]c2ccccc12)NC(=O)[C@H](Cc1cnc[nH]1)NC(=O)[C@@H]1CCC(=O)N1)C(=O)N[C@@H](CCCN=C(N)N)C(=O)N1CCC[C@H]1C(=O)NCC(N)=O (stereo in doubt) | inactive | –
2 | c1cc(N(CC2CO2)CC2CO2)ccc1OCC1CO1 (stereo not given) | inactive | –
3 | N[C@@H](CCC(=O)O)C(=O)O | inactive | –
4 | CC(COc1ccccc1)NN (stereo not given) | inactive | –
5 | CCC1=C[C@@H]2CN(C1)Cc1c([nH]c3ccccc13)[C@@](C(=O)OC)(c1cc3c(cc1OC)N(C)[C@H]1[C@@](O)(C(=O)OC)[C@H](OC(C)=O)[C@]4(CC)C=CCN5CC[C@]31[C@@H]54)C2 | inactive | –
6 | O=C(Nc1cccc(C(F)(F)F)c1)c1cc(Br)cc(Br)c1O | inactive | –
7 | CC(C)OC(=O)CCC(=O)OC(C)C | inactive | –
8 | CC(C)CCCCCCCOC(=O)c1ccc(C(=O)OCCCCCCCC(C)C)c(C(=O)OCCCCCCCC(C)C)c1 | inactive | –
9 | O=[N+]([O-])c1ccc2ncccc2c1 | inactive | –
10 | CCC(=O)OCCc1ccccc1 | inactive | –
11 | O=c1[nH]c(=O)n([C@H]2C[C@H](O)[C@@H](CO)O2)cc1C(F)(F)F | inactive | –
12 | CC1=CCCC(C)(C)C12CCC(C)O2 (stereo not given) | inactive | –
13 | CCCCCCC[N+](CC)(CC)CCCCc1ccc(Cl)cc1 | inactive | –
14 | Cc1nn(C)c(Oc2ccccc2)c1/C=N/OCc1ccc(C(=O)OC(C)(C)C)cc1 | inactive | –
15 | Cc1c(-c2ccccc2)oc2c(C(=O)OCCN3CCCCC3)cccc2c1=O | inactive | –
16 | COC1CCC=CO1 (stereo not given) | inactive | –
17 | O=C(O)CN1C(=O)c2cccc3cccc(c23)C1=O | inactive | –
18 | NC(=O)Nc1nc2ccccc2[nH]1 | inactive | –
19 | NNC(=O)CCCCC(=O)NN | inactive | –
20 | CCN(CC)C(=O)c1cc(S(=O)(=O)Cc2ccccc2)c(N2CCC(c3ccccc3)CC2)cc1N(CC)CCN(C)C | inactive | –

Row | SMILES | Potency | activation
21 | CC(=O)Oc1ccc([N+](=O)[O-])cc1CCl | inactive | –
22 | COC(=O)[C@H]1[C@H]2C[C@@H]3c4[nH]c5cc(OC)ccc5c4CCN3C[C@H]2C[C@@H](OC(=O)/C=C/c2ccc(O)c(OC)c2)[C@@H]1OC | inactive | –
23 | BrCCOc1ccccc1 | inactive | –
24 | CN1CCN2c3ccccc3Cc3ccccc3C2C1 (stereo not given) | inactive | –
25 | COc1ccc(OC)c(Cl)c1 | inactive | –
26 | CC1=C(/C=C/C(C)=C/C=C/C(C)=C/C=O)C(C)(C)CCC1 | inactive | –
27 | Oc1ccc2c(c1)Cc1ccccc1-2 | inactive | –
28 | CC(C)N(C)C | inactive | –
29 | CC(C)O.CC(C)O.CCOC(=O)/C=C(\C)O.CCOC(=O)/C=C(\C)O.[Ti] | inactive | –
30 | CC(C)C(C)C | inactive | –
31 | C[C@H]1C[C@H]2[C@@H]3CCC4=CC(=O)C=C[C@]4(C)[C@@]3(Cl)[C@@H](O)C[C@]2(C)[C@@]1(O)C(=O)CO | inactive | –
32 | CCC(Cl)CC(Cl)C(Cl)C(Cl)C(Cl)C(C)Cl (stereo not given) | – | -1.96% [at 15.8 µM] (inactive)
33 | CCOC(=O)OCC | inactive | –
34 | Oc1cccc2c(O)cccc12 | inactive | –
35 | CCOc1ccc(NS(=O)(=O)c2ccc(N)cc2)nn1 | inactive | –
36 | CCCCCCCCCCC1CO1 (stereo not given) | inactive | –
37 | Cc1nccn1-c1ccc(Sc2cccc(C3(C(N)=O)CCOCC3)c2)cc1 | inactive | –
38 | CCCC(CC)c1ccccc1 (stereo not given) | inactive | –
39 | COC(=O)/C=C/C(C)=C\C=C\C(C)=C\C=C\C=C(C)\C=C\C=C(C)\C=C\C(=O)O | inactive | –
40 | CCO[Si](CCCSSSSCCC[Si](OCC)(OCC)OCC)(OCC)OCC | inactive | –
